According to PubChem BioAssay AID1159580 (chemical genetic matrix, 2015):
“And” between values parts separate entries of the source, which are not always exact repeats. Equal values may be shown once. Among all 5,500 compounds or so, about 2,000 (36%) were called active. Not shown: some 18% with an inconclusive outcome. No stated cut-off is given here; in the data, active means normalized growth mostly below about 0.91 (no sharp cut-off); inconclusive means no clear call, values can overlap the other calls; inactive means mostly above about 0.92. The list shows a part of the results.

Test: chemical genetic growth profiling, strain panel (AID 1159580);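 further: tested at 20 µM; growth read once vehicle control cultures reached saturation at 30 °C; 1 = growth at the plate median or of vehicle wells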
Details: S. cerevisiae deletion strains, growth OD

Measured: normalized growth

C=C1C2CC[C@@]3(C)[C@H](c4ccoc4)OC(=O)C[C@]13O[C@H]1CC(=O)C(C)(C)[C@H](C(O)C(=O)OC)[C@@]21C (some centres undefined)
inactive: locus YAL021C, strain ccr4, stronger effect = lower value 1.06 | locus YAL026C, strain drs2, stronger effect = lower value 0.995 | locus YAL030W, strain snc1, stronger effect = lower value 0.995 | locus YBL061C, strain skt5, stronger effect = lower value 0.985 | locus YBR009C, strain hhf1, stronger effect = lower value 1.05 | locus YBR021W, strain FUR4, stronger effect = lower value 0.993 | locus YBR023C, strain chs3, stronger effect = lower value 1.01 | locus YBR171W, strain sec66, stronger effect = lower value 0.994 | locus YBR229C, strain ROT2, stronger effect = lower value 1 | locus YBR231C, strain swc5, stronger effect = lower value 0.993 | locus YBR279W, strain paf1, stronger effect = lower value 1 | locus YCL011C, strain gbp2, stronger effect = lower value 1.02 | locus YCL016C, strain dcc1, stronger effect = lower value 1.01 | locus YCL029C, strain bik1, stronger effect = lower value 1.01 | locus YCL061C, strain MRC1, stronger effect = lower value 1 | locus YCL069W, strain vba3, stronger effect = lower value 0.997 | locus YCR088W, strain abp1, stronger effect = lower value 0.999 | locus YDL005C, strain med2, stronger effect = lower value 0.989 | locus YDL035C, strain GPR1, stronger effect = lower value 1.01 | locus YDL040C, strain nat1, stronger effect = lower value 0.998 | locus YDL074C, strain BRE1, stronger effect = lower value 1.02 | locus YDL101C, strain DUN1, stronger effect = lower value 1.01 | locus YDL134C, strain PPH21, stronger effect = lower value 1.01 | locus YDL185W, strain tfp1, stronger effect = lower value 1.01 | locus YDL192W, strain arf1, stronger effect = lower value 1.01 | locus YDR001C, strain nth1, stronger effect = lower value 1.02 | locus YDR069C, strain doa4, stronger effect = lower value 0.99 | locus YDR101C, strain arx1, stronger effect = lower value 0.994 | locus YDR137W, strain rgp1, stronger effect = lower value 0.959 | locus YDR159W, strain sac3, stronger effect = lower value 0.995 | locus YDR162C, strain NBP2, stronger effect = lower value 1.02 | locus YDR195W, strain ref2 0.961 | locus YDR297W, strain sur2, stronger effect = lower value 1.02 | locus YDR318W, strain mcm21, stronger effect = lower value 1.01 | locus YDR334W, strain swr1, stronger effect = lower value 0.997 | locus YDR335W, strain msn5, stronger effect = lower value 1.01 | locus YDR388W, stronger effect = lower value 1.01 | locus YDR392W, strain spt3, stronger effect = lower value 0.958 | locus YDR502C, strain sam2, stronger effect = lower value 1.02 | locus YEL003W, strain gim4, stronger effect = lower value 1 | locus YEL037C, strain rad23, stronger effect = lower value 1 | locus YEL061C, strain CIN8 (second series), stronger effect = lower value 0.996 | locus YER015W, strain faa2, stronger effect = lower value 1 | locus YER016W, strain bim1, stronger effect = lower value 0.997 | locus YER110C, stronger effect = lower value 1.01 | locus YER111C, strain swi4, stronger effect = lower value 0.994 | locus YER155C, strain BEM2 (second series), stronger effect = lower value 0.983 | locus YER155C, strain BEM2, stronger effect = lower value 0.994 | locus YER167W, strain BCK2, stronger effect = lower value 1.01 | locus YFR010W, strain ubp6, stronger effect = lower value 0.976 | locus YGL078C, strain dbp3, stronger effect = lower value 1.02 | locus YGL086W, strain mad1, stronger effect = lower value 1.01 | locus YGL167C, strain pmr1, stronger effect = lower value 1 | locus YGL173C, strain kem1, stronger effect = lower value 1 | locus YGL227W, strain vid30, stronger effect = lower value 0.991 | locus YGL240W, strain doc1, stronger effect = lower value 0.989 | locus YGL248W, strain PDE1, stronger effect = lower value 1.01 | locus YGL253W, strain hxk2, stronger effect = lower value 0.99 | locus YGR078C, strain PAC10, stronger effect = lower value 1.01 | locus YGR135W, strain pre9, stronger effect = lower value 1.02 | locus YGR252W, strain gcn5, stronger effect = lower value 1.01 | locus YHR013C, strain ard1, stronger effect = lower value 1.01 | locus YHR027C, strain rpn1, stronger effect = lower value 0.991 | locus YHR030C, strain SLT2, stronger effect = lower value 0.963 | locus YHR079C, strain IRE1 (second series), stronger effect = lower value 1.01 | locus YHR079C, strain IRE1, stronger effect = lower value 0.98 | locus YHR094C, strain hxt1, stronger effect = lower value 1.02 | locus YHR129C, strain ARP1, stronger effect = lower value 1 | locus YHR142W, strain chs7, stronger effect = lower value 1.01 | locus YHR200W, strain rpn10, stronger effect = lower value 1.02 | locus YIL066C, strain RNR3, stronger effect = lower value 1.02 | locus YIL073C, strain SPO22, stronger effect = lower value 1.03 | locus YIL125W, strain kgd1, stronger effect = lower value 1 | locus YIR030C, strain dcg1, stronger effect = lower value 1.01 | locus YJL092W, strain hpr5, stronger effect = lower value 1 | locus YJL095W, strain BCK1 (second series), stronger effect = lower value 1.01 | locus YJL095W, strain BCK1, stronger effect = lower value 1.02 and 0.96 | locus YJL115W, strain asf1, stronger effect = lower value 0.995 | locus YJL129C, strain trk1, stronger effect = lower value 0.976 | locus YJL134W, strain LCB3, stronger effect = lower value 1.01 | locus YJL154C, strain vps35, stronger effect = lower value 0.995 | locus YJL164C, strain tpk1, stronger effect = lower value 1.03 | locus YJL166W, strain qcr8, stronger effect = lower value 1.02 | locus YJL168C, strain set2, stronger effect = lower value 1.01 | locus YJL187C, strain SWE1 (second series), stronger effect = lower value 1.01 | locus YJL187C, strain SWE1, stronger effect = lower value 1 | locus YJR043C, strain POL32, stronger effect = lower value 0.999 | locus YJR066W, strain TOR1, stronger effect = lower value 0.932 | locus YJR075W, strain HOC1, stronger effect = lower value 1.01 | locus YKL009W, strain mrt4, stronger effect = lower value 0.992 | locus YKL068W, stronger effect = lower value 1.01 | locus YKL085W, strain MDH1 (second series), stronger effect = lower value 1.01 | locus YKL085W, strain MDH1, stronger effect = lower value 1.01 | locus YKL160W, strain elf1, stronger effect = lower value 1.02 | locus YKL190W, strain CNB1, stronger effect = lower value 1 | locus YKR001C, strain vps1, stronger effect = lower value 1.01 | locus YKR026C, strain gcn3, stronger effect = lower value 0.994 | locus YKR091W, strain srl3, stronger effect = lower value 1 | locus YLL001W, strain dnm1, stronger effect = lower value 0.969 | locus YLL026W, stronger effect = lower value 1 | locus YLL041C, strain sdh2, stronger effect = lower value 1 | locus YLR027C, strain aat2, stronger effect = lower value 0.983 | locus YLR039C, strain RIC1, stronger effect = lower value 1.05 | locus YLR058C, strain SHM2, stronger effect = lower value 1.02 | locus YLR102C, strain apc9, stronger effect = lower value 1.01 | locus YLR113W, strain HOG1, stronger effect = lower value 1.01 | locus YLR221C, strain rsa3, stronger effect = lower value 0.976 | locus YLR258W, strain gsy2, stronger effect = lower value 1.01 | locus YLR262C, strain YPT6 (second series), stronger effect = lower value 1.01 | locus YLR262C, strain YPT6, stronger effect = lower value 1.02 | locus YLR268W, strain sec22, stronger effect = lower value 1 | locus YLR320W, strain mms22, stronger effect = lower value 0.982 | locus YLR342W, strain FKS1 (second series), stronger effect = lower value 0.996 | locus YLR342W, strain FKS1, stronger effect = lower value 0.99 | locus YLR357W, strain rsc2, stronger effect = lower value 0.975 | locus YLR370C, strain arc18, stronger effect = lower value 1.01 | locus YLR371W, strain rom2, stronger effect = lower value 1.02 | locus YLR384C, strain iki3, stronger effect = lower value 0.984 | locus YLR418C, strain cdc73, stronger effect = lower value 1.02 | locus YML016C, strain PPZ1, stronger effect = lower value 1.01 | locus YML032C, strain rad52, stronger effect = lower value 1.01 | locus YML120C, strain ndi1, stronger effect = lower value 1.01 | locus YML124C, strain tub3, stronger effect = lower value 1.01 | locus YMR058W, strain fet3, stronger effect = lower value 0.99 | locus YMR078C, strain ctf18, stronger effect = lower value 1.02 | locus YMR125W, strain sto1, stronger effect = lower value 0.983 | locus YMR129W, stronger effect = lower value 0.998 | locus YMR205C, strain PFK2, stronger effect = lower value 1.03 | locus YMR223W, strain ubp8, stronger effect = lower value 1.01 | locus YMR231W, strain pep5, stronger effect = lower value 0.998 | locus YMR307W, strain GAS1, stronger effect = lower value 1.01 | locus YNL067W, strain RPL9B, stronger effect = lower value 1.01 | locus YNL071W, strain lat1, stronger effect = lower value 1.02 | locus YNL128W, strain TEP1, stronger effect = lower value 1.01 | locus YNL153C, strain GIM3, stronger effect = lower value 1.01 | locus YNL183C, strain NPR1, stronger effect = lower value 0.945 | locus YNL209W, strain ssb2, stronger effect = lower value 1.01 | locus YNL233W, strain BNI4, stronger effect = lower value 1 | locus YNL248C, strain rpa49, stronger effect = lower value 0.959 | locus YNL250W, strain rad50, stronger effect = lower value 1 | locus YNL271C, strain bni1, stronger effect = lower value 1.01 | locus YNL298W, strain CLA4, stronger effect = lower value 1.01 | locus YNL307C, strain MCK1, stronger effect = lower value 1.02 | locus YNL322C, strain KRE1 (second series), stronger effect = lower value 1 | locus YNR049C, strain mso1, stronger effect = lower value 0.995 | locus YNR052C, strain pop2, stronger effect = lower value 1.01 | locus YOL006C, strain TOP1, stronger effect = lower value 1.03 | locus YOL012C, strain htz1 1.49 | locus YOL147C, strain pex11, stronger effect = lower value 1.01 | locus YOR001W, strain rrp6, stronger effect = lower value 0.953 | locus YOR061W, strain CKA2, stronger effect = lower value 1.01 | locus YOR069W, strain VPS5, stronger effect = lower value 1.01 | locus YOR070C, strain gyp1, stronger effect = lower value 0.99 | locus YOR080W, strain dia2, stronger effect = lower value 1 | locus YOR083W, strain WHI5, stronger effect = lower value 1.04 | locus YOR106W, strain vam3, stronger effect = lower value 1.02 | locus YOR136W, strain idh2, stronger effect = lower value 1.01 | locus YOR144C, strain elg1, stronger effect = lower value 1 | locus YOR184W, strain ser1, stronger effect = lower value 1.02 | locus YOR231W, strain MKK1, stronger effect = lower value 0.983 | locus YOR265W, strain rbl2, stronger effect = lower value 1.01 | locus YOR270C, strain vph1, stronger effect = lower value 0.995 | locus YOR290C, strain snf2, stronger effect = lower value 1.03 | locus YOR316C, strain cot1, stronger effect = lower value 1.01 | locus YPL051W, strain arl3, stronger effect = lower value 0.984 | locus YPL078C, strain atp4, stronger effect = lower value 1.02 | locus YPL106C, strain sse1, stronger effect = lower value 1.05 | locus YPL240C, strain hsp82, stronger effect = lower value 0.998 | locus YPL256C, strain CLN2, stronger effect = lower value 0.981 | locus YPR119W, strain clb2, stronger effect = lower value 1.01 | locus YPR141C, strain kar3, stronger effect = lower value 1 | locus YPR163C, strain tif3, stronger effect = lower value 1.01 | locus YPR167C, strain met16, stronger effect = lower value 1.01 | strain wtn01, stronger effect = lower value 1
